Active and inactive are the calls of the source.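 How the source made its calls: active means compound with fitted CDK2 half-maximal potency at or below twice its top tested dose; inconclusive means flat curve near 30 to 70% inhibition, or poor fit; inactive means the rest.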
molecular target: Cyclin-dependent kinase 2 (Homo sapiens) + Cyclin-A2 (Homo sapiens) (UniProt P20248+P24941); experiment: blockade of human CDK2 kinase activity – biochemical, dry powder, set 3, selectivity assay for Dyrk1A inhibitor project, dose response (AID 651681); conditions: CDK2/cyclin A ADP-Glo luminescence, histone H1 peptide; series mostly up to 10 µM
Sequence (P20248 whole entry, looked up, one chain of several): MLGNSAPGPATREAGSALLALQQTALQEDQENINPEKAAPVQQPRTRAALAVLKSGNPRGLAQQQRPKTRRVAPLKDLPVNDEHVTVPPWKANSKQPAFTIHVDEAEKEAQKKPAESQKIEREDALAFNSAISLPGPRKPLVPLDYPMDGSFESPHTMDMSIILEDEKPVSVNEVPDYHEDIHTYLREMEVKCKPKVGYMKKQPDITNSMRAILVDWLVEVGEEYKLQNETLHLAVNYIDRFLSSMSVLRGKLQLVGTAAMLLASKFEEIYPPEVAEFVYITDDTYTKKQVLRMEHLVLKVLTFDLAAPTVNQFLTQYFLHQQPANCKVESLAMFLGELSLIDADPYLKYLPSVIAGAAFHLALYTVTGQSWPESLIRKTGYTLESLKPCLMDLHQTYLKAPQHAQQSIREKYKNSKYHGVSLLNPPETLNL

outcome, inactive:
COc1ccc2c(Cl)c(C(N)=O)sc2c1
COc1ccc(C2=Nn3c(nnc3-c3cccnc3)SC2)cc1OC
COc1ccc2nc(NC(=O)C3CCCN(S(=O)(=O)c4cccc5nonc45)C3)sc2c1 (stereo not drawn)
CCOc1ccc2nc(NC(=O)C3CCCN(S(=O)(=O)c4cccc5cccnc45)C3)sc2c1 (stereo not drawn)
COc1ccc(OC)c(C2=Nn3c(nnc3-c3ccncc3)SC2)c1
COc1cccc(C2=Nn3c(nnc3-c3ccccc3)SC2)c1
CN(CC(=O)Nc1nc2ccccc2s1)S(=O)(=O)c1ccc(Cl)cc1
COc1ccc(NC(=O)C2CCCN(S(=O)(=O)c3cccc4nonc34)C2)cc1 (stereo not drawn)
CN(CC(=O)Nc1nc2ccccc2s1)S(=O)(=O)c1ccccc1
CN(CC(=O)Nc1nc2ccc(Cl)cc2s1)S(=O)(=O)c1ccc(Cl)cc1
COc1ccc(-c2csc(NC(=O)CSCC(=O)N3CCCC3)n2)cc1
O=C(NCc1ccccc1)c1sc2ccccc2c1Cl
COc1ccc2c(Cl)c(C(=O)NCc3ccccc3)sc2c1
COc1ccc2nc(NC(=O)C3CCN(S(=O)(=O)c4cccc5nsnc45)CC3)sc2c1
CCOc1ccc2nc(NC(=O)COc3ccc(Cl)c(OC)c3)sc2c1
COc1ccc2nc(NC(=O)C3CCN(S(=O)(=O)c4cccc5nonc45)CC3)sc2c1
COc1ccc2nc(NC(=O)C3CCN(S(=O)(=O)c4cccnc4)CC3)sc2c1
C=CCn1cnc2scc(-c3ccc(OC)cc3)c2c1=O

From PubChem BioAssay AID651681 (Broad Institute, 2012)
